Among the data in PubChem BioAssay (Tox21) are Potency values, retold here.

Records with an inconclusive call do not appear. Entries that show only a call come without a potency. Some structures have more than one record in an assay (separate samples or runs), and their calls can disagree. The source made the active and inactive calls. Calls follow the shape of the full dose curve. Starred links: 1 amine or outer side, 2 acyl side, 3 side chain; linkers in the order of their positions; H or OH if unused. Positions of bridges follow the written chain, without caps; N, C: chain ends. Non-standard residues stand in square brackets, D forms with d. Residues, ends and D or L forms follow the SMILES beside them. Chains are numbered I, II in the order given. Actinocin(9to1) = Cc1c2oc3c(C)ccc(C(=O)[*:1])c3nc-2c(C(=O)[*:2])c(N)c1=O; NMeV = CN[C@H](C(=O)O)C(C)C; Sar = CNCC(=O)O
Potency is read from the fitted curve at half-maximal effect.

Chain of Progesterone receptor (Homo sapiens) (P06401 whole entry, looked up): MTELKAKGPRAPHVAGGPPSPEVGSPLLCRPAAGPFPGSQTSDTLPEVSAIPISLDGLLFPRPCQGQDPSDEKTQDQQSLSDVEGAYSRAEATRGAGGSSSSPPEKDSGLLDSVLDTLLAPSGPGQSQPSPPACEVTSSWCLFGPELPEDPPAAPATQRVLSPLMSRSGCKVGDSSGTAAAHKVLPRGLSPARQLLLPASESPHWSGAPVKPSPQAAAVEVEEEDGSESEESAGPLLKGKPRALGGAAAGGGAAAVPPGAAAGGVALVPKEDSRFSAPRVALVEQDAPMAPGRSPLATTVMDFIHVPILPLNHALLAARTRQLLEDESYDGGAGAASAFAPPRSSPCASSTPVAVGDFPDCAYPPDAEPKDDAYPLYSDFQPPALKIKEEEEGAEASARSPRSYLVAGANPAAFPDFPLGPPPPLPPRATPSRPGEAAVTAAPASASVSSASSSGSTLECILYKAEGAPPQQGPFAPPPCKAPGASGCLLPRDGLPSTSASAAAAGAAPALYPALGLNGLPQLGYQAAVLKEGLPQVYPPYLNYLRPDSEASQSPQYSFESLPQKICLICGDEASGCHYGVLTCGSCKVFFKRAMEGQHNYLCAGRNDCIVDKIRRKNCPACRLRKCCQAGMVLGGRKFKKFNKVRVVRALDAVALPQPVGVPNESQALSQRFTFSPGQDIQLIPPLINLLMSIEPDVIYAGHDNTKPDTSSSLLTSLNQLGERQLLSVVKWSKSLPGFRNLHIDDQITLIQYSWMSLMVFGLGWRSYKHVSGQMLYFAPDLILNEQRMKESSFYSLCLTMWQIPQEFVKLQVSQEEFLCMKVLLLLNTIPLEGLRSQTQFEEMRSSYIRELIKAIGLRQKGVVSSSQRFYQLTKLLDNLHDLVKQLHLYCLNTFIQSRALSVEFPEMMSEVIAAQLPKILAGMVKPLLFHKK

The target of the experiment is Progesterone receptor (Homo sapiens) (UniProt P06401). The experiment can be described thus: qHTS assay to identify small molecule agonists of the progesterone receptor (PR) signaling pathway (AID 1346784). Also: nearly all actives have a fitted effect of over 30% in size. The following applies: PR-UAS-bla HEK293T, beta-lactamase FRET ratio, 16 h; series mostly up to 92.4 µM. An excerpt:
U.S. Tox21 Program National Center for Advancing Translational Sciences [NCATS] NIH Chemical Genomics Center [NCGC] U.S. Environmental Protection Agency [EPA] National Institutes of Environmental Health Sciences [NIEHS] National Toxicology Program [NTP] U.S. Food and Drug Administration [FDA] […] Endocrine disrupting chemicals (EDCs) and their interactions with steroid hormone receptors like PR causes disruption of normal endocrine function. To identify the compounds that activate PR signaling, a PR-UAS-bla GripTite cell line i.e. PR-UAS-bla HEK 293T (Invitrogen, Carlsbad, CA, USA) containing a beta-lactamase reporter gene under the control of an Upstream Activator Sequence (UAS) was used to screen Tox21 10K compound library.
Tox21 Assay Protocol Summary: PR-UAS-bla HEK 293T cells were dispensed at 3,000 cells/5 uL of assay medium containing 2% charcoal stripped FBS per well into black wall/clear-bottom 1536-well plates using a Multidrop Combi (ThermoFisher Scientific, Waltham, MA) dispenser. After the assay plates were incubated at a 37C and 5% CO2 for 6hr, 23 nL of compounds dissolved in DMSO, positive controls or DMSO only was transferred to the assay plate by a Pintool station (Kalypsys, San Diego, CA). The plates were incubated at 37C and 5% CO2 for 16hr. Then 1 uL of LiveBLAzer B/G FRET substrate was added using a BioRAPTR FRD (Flying Reagent Dispenser, Aurora Discovery, San Diego, CA). After the plates were incubated at room temperature for 2 hours, fluorescence intensity was measured by an Envision plate reader (PerkinElmer, Shelton, CT).
Take `CCOC(=O)C(C)C(C)=O` (stereo not given): the Potency entry was “inactive”.

For `N[C@@H]1CONC1=O`, the Potency result was “inactive”.

With `C=CC(=O)OCCCCCCCC`, the Potency entry was “inactive”.

On to `CC[C@]1(O)C[C@@H]2CN(CCc3c([nH]c4ccccc34)[C@@](C(=O)OC)(c3cc4c(cc3OC)N(C)[C@H]3[C@@](O)(C(=O)OC)[C@H](OC(C)=O)[C@]5(CC)C=CCN6CC[C@]43[C@@H]65)C2)C1`, for which the Potency result was “inactive”.

For the compound `COC(=O)c1cccc(C(=O)OC)c1`, the Potency entry was “inactive”.

As to `O=C1NCC2(CCN(CCc3ccccc3)CC2)O1`, the Potency entry is “inactive”.

Consider `c1cnc2cc3c(cc2n1)C1CNCC3C1`, for which the Potency entry is “inactive”.

For `Nc1nc(=S)c2[nH]cnc2[nH]1`, the Potency result was “inactive”.

Consider `NC(N)=Nc1nc(CSCC/C(N)=N/S(N)(=O)=O)cs1`, for which the Potency result is “inactive”.

As for `CCCNC(C)C(=O)Nc1ccccc1C` (stereo not given), the Potency result was “inactive”.

In the case of `O=C(OCc1ccccc1)c1ccc(O)cc1`, the Potency result is “inactive”.

`CCC(C)(Oc1ccc(C2(c3ccc(OC(C)(CC)C(=O)O)cc3)CCCCC2)cc1)C(=O)O` (stereo not given): the Potency result is “inactive”.

With `CNC1(C)C2CCC(C2)C1(C)C` (stereo not given), the Potency result was “inactive”.

In the case of `CC(=O)CC(C)=O`, the Potency entry was “inactive”.

On to `CCC(C)(C)C(=O)O[C@H]1C[C@@H](C)C=C2C=C[C@H](C)[C@H](CC[C@@H]3C[C@@H](O)CC(=O)O3)[C@H]21`, for which the Potency entry was “inactive”.

Regarding `CC(=O)CC(=O)Nc1ccc2[nH]c(=O)[nH]c2c1`, the Potency entry is “inactive”.

Turning to `O=C(Cl)c1cccc(C(=O)Cl)c1`, the Potency result is “inactive”.

For the compound `CCN1CCCC1CNC(=O)c1cc(S(=O)(=O)CC)c(N)cc1OC` (stereo not given), the Potency entry is “inactive”.

For the compound `Cc1c(O)cccc1C(=O)N[C@@H](CSc1ccccc1)[C@H](O)CN1C[C@H]2CCCC[C@H]2C[C@H]1C(=O)NC(C)(C)C`, the Potency result is “inactive”.

Consider `Oc1ccc(Cl)cc1Cc1cc(Cl)ccc1O`, for which the Potency entry was “inactive”.

`NC12CC3CC(CC(C3)C1)C2`: the Potency result was “inactive”.

For `OCCN1CCNCC1`, the Potency result is “inactive”.

`C[N+]1([O-])CCOCC1`: the Potency result was “inactive”.

Consider `CCn1cc(C(=O)O)c(=O)c2cc(F)c(N3CCNC(C)C3)c(F)c21` (stereo not given), for which the Potency entry is “inactive”.

Turning to `Cc1cc(OCCOCC[N+](C)(C)Cc2ccccc2)ccc1C(C)(C)CC(C)(C)C`, the Potency entry is “inactive”.

With `CCCCC(CC)COC(=O)CC(C(=O)OCC(CC)CCCC)S(=O)(=O)O` (stereo not given), the Potency entry is “inactive”.

`CC(=O)Nc1ccc(C(=O)CCl)cc1`: the Potency entry was “inactive”.

Regarding `C/C=C/c1ccc(OCC)c(O)c1`, the Potency entry is “inactive”.

On to `c1ccc2c(c1)CCCC2C1=NCCN1` (stereo not given), for which the Potency entry is “inactive”.

With `CC1COC(=O)O1` (stereo not given), the Potency result is “inactive”.

In the case of `c1ccc2cc3c(ccc4ccccc43)cc2c1`, the Potency entry is “inactive”.

In the case of `Cc1cccc2n[nH]nc12`, the Potency result is “inactive”.

With `Cc1cccc(O)c1C`, the Potency is 24.2 µM (active) and inactive.

Consider `CCCCCCCCCCCCCCCCCl`, for which the Potency was 3.84 µM (active).

With `O=C1Nc2ccccc2C1(c1ccc(O)cc1)c1ccc(O)cc1`, the Potency entry is “inactive”.

As to `CC1=C(C=O)C(C)(C)CC=C1`, the Potency entry is “inactive”.

Turning to `Cc1c2oc3c(C)ccc(C(=O)N[C@@H]4C(=O)N[C@H](C(C)C)C(=O)N5CCC[C@H]5C(=O)N(C)CC(=O)N(C)[C@@H](C(C)C)C(=O)O[C@@H]4C)c3nc-2c(C(=O)N[C@@H]2C(=O)N[C@H](C(C)C)C(=O)N3CCC[C@H]3C(=O)N(C)CC(=O)N(C)[C@@H](C(C)C)C(=O)O[C@@H]2C)c(N)c1=O` (I: T[dV]P[Sar][NMeV] / II: T[dV]P[Sar][NMeV]; ester I:1-I:C, II:1-II:C; linker I:N-II:N via Actinocin(9to1)), the Potency result is “inactive”.

Regarding `CC(C)(C)c1ccccc1`, the Potency entry is “inactive”.

Consider `CCCCC/C=C/CC1CC(=O)OC1=O` (stereo not given), for which the Potency result is “inactive”.

Turning to `CN(C)c1ccc(C(=C2C=CC(=[N+](C)C)C=C2)c2ccccc2)cc1`, the Potency entry is “inactive”.
